Assay outcomes as filed in PubChem.
Shown are actives, neighbours in structure and some others; about 3% of the full set was active somewhere.
ALOX12 inh: blocks human arachidonate 12S-lipoxygenase; P18054; purified 12hLO, xylenol orange hydroperoxide absorbance; Potency, µM (titrated, usually from 108 µM), hits mostly inhibitors; hit rate 1.1% among 580,000; AID 1671190; active means well fitted inhibition curve with a large enough effect; inconclusive means small, poorly fitted or top-dose-only effect, or another doubt; inactive means no such curve, though single readings can be large or run the other way
Target sequence (P18054 whole entry, looked up): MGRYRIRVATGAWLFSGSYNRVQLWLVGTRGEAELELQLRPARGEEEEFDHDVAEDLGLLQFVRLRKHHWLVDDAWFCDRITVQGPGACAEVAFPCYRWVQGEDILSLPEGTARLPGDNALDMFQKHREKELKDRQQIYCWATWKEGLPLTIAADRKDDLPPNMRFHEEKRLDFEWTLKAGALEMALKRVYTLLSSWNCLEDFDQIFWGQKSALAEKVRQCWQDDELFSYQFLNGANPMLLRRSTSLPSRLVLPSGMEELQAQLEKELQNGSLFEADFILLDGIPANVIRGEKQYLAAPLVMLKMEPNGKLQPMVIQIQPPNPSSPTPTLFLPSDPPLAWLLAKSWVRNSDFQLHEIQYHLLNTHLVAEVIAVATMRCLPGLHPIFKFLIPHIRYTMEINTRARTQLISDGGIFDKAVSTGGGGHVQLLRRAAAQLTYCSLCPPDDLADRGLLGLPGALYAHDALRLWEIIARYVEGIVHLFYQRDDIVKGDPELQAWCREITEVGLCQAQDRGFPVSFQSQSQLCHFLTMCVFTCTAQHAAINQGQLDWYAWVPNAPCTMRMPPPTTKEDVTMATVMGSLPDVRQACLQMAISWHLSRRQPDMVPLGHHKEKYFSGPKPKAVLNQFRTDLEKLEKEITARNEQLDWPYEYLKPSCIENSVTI
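Hydroperoxide product was detected by ferrous iron/xylenol orange as the 573 to 405 nm absorbance ratio. Arachidonic acid at 40 uM (final) was turned over for 30 min at room temperature by 150 nM human 12hLO, pH 7.0 Hepes buffer, after 15 min compound preincubation.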
BCR signal inh: chronic active BCR signaling inhibition. ABC-DLBCL IkBa-CBG/CBR reporter, luminescence ratio, 4 h. Potency, µM (titrated, usually from 46.1 µM), usual class: inhibitors. hit rate 0.05% among 340,000. AID 493014; active means well fitted inhibition curve with a large enough effect in the signal ratio, with a control signal flat, not every such curve was filed as active; inconclusive means small, poorly fitted or top-dose-only effect, or effect the other way, or a change in a side signal; the % refers to the signal ratio
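TMD8 ABC-DLBCL cells carrying doxycycline-inducible green luciferase fused to IkappaBalpha plus unfused red luciferase were exposed to compounds (up to 46 uM) for 4 hrs at 37C. Activity came from the overlap-corrected green/red luminescence ratio.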
hERG WT inh: inhibitors of human wildtype KCNH2 potassium channel; activity change, % at 1.84 µM; hit rate 0.37% among 340,000; Q12809; U2OS, BacMam KCNH2, thallium flux FluxOr; stronger effect = lower value;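 active means maximum activity change below -70%; inconclusive means maximum activity change between -70% and -50%; inactive means maximum activity change above -50%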
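U2OS cells transduced with wild-type KCNH2 virus are loaded with FluxOr dye for 45 min, and thallium flux is measured in kinetic reads before and after stimulation buffer. Rate constants are normalized to DMSO controls.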
KCNH2 3.1 inh: KCNH2 3.1 (human) potassium channel inhibition; activity change, % (tested at about 1.8 µM); AID 720553; U2OS KCNH2 3.1, thallium flux FluxOr; stronger effect = lower value; hit rate 0.95% among 340,000;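 active means maximum activity change below -70%; inconclusive means maximum activity change from -70% to -50%; inactive means maximum activity change above -50%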;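 further: thallium influx rate constant from kinetic fluorescence after stimulation buffer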
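U2OS cells transduced with KCNH2 3.1 mutant virus (1.77 x 10^8 /mL, 4 h), plated overnight at 37 C, loaded 45 min with FluxOr dye plus Red40 quencher. Thallium flux rate constant from kinetic reads after stimulation buffer, normalised to controls.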
LDHA block: LDHA (human) enzyme inhibition. activity change, % (values are at about 110 or 230 µM). P00338. purified LDHA, NADH/diaphorase-resazurin fluorescence; stronger effect = lower value. hit rate 0.15% among 480,000; in the data active means activity change below about -30%; inconclusive means mostly about -25% to -30%
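Human LDH5 at 2 nM final in Tris HCl pH 7.4 with 0.06 mM NADH and 0.2 mM pyruvate, reacted 5 minutes at room temperature. Remaining NADH coupled via diaphorase/resazurin; resorufin fluorescence read at 0 and 20 minutes, normalized to enzyme-free and DMSO wells.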
ClpP mod: qHTS Assay for Activators of ClpP; purified B. subtilis ClpP, FRET peptide cleavage, 20 min; Potency, µM (highest dose often 57.5 µM); hit rate 1.9% among 340,000; AID 651965, 2013; active means well fitted falling curve with a large enough effect; inconclusive means small, poorly fitted or top-dose-only effect; inactive means no such curve, though single readings can be large or run the other way; further: the source files actives as falling curves though it sought activators and does not explain the sign; nearly all actives have a fitted effect of over 65% in size
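FRET quenching reversal measured ClpP activation: 10 microg/mL B. subtilis ClpP at pH 8 with the FRET-FV decapeptide, read at 430 nm after 320 nm excitation. The 20-min minus 0-min signal was scaled between DMSO/no-enzyme wells and ADEP (5.8 microM final).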
A number is an active result; . = inactive; ? = inconclusive; / = no result given; ! = not confirmed by another sample; [ ] = remark or other dose.

SMILES	ALOX12 inh	BCR signal inh	hERG WT inh	KCNH2 3.1 inh	LDHA block	ClpP mod
O=C(NC(Cc1ccccc1)C(=O)N1CCN(c2ncccn2)CC1)c1cccs1 (stereo not given)	.	/	/	/	.	/
CC(NC(=O)CCC1CCCO1)c1cccs1 (stereo not given)	.	/	/	/	.	/
CCNC(=S)N/N=C1\CCCCc2ccccc21	?	?	.	.	.	.
O=C1CC2(C(=O)Nc3c(Cl)cccc32)c2cnn(Cc3ccccc3Cl)c2N1 (stereo not given)	?	/	/	/	.	/
N#Cc1ccccc1COC(=O)C1COc2ccccc2O1 (stereo not given)	.	/	/	/	.	/
O=C1Cc2c(-c3cccc4ccccc34)n[nH]c2CN1CCc1ccncc1	.	/	/	/	/	/
Cc1ccc(C(=O)Nc2ccc(Br)cc2)cc1S(=O)(=O)Nc1ccccn1	.	.	.	.	.	28µM
CCOC(=O)c1c(NC(=O)C2CCCO2)sc(C(N)=O)c1C (stereo not given)	.	.	.	.	.	28µM
Cn1c(=O)c2[nH]c(Nc3ccccc3)nc2n(C)c1=O	.	?	.	.	.	.
Cc1ccc(OCCC(=O)OCC(=O)Nc2ccc3[nH]c(=O)[nH]c3c2)cc1	.	.	.	.	.	.
COc1ccc(C(CNC(=O)CCc2nnc(-c3ccsc3)o2)N(C)C)cc1 (stereo not given)	.	/	/	/	.	/
O=C(CN1C(=O)c2ccccc2S1(=O)=O)c1ccc(Cl)cc1Cl	8.91µM!	/	.	.	.	.
COc1cccc(NC(=O)C2C3CC4OC(=O)C2C4C3)c1 (stereo not given)	.	.	.	.	.	.
c1ccc(Cn2cc(CCOCc3ccccn3)c3ccccc32)cc1	.	/	/	/	/	/
CN1CCN(C(=O)/C(=C/c2ccc(N(C)C)cc2)NC(=O)c2ccccc2)CC1	.	.	.	.	.	/
COC(=O)c1cc(C#N)c(NCc2ccccc2)nc1C	.	?	.	.	.	32µM
O=[N+]([O-])c1ccc(/C=N/NC(=S)Nc2ccccc2)o1	.	?	.	.	.	.
O=C(NCC1CCCN(Cc2nccs2)C1)c1cccc2ccccc12 (stereo not given)	.	.	.	/	.	35µM
COc1ccc(C(=O)N2CCn3c(nn(-c4ccc(C(F)(F)F)cc4)c3=O)C2)cc1	.[6.33 µM]	/	/	/	/	/
O=C(NCCCCNC(=O)C1CCCC1)C1CCCC1	.	.	-264.5	.	.	.
CCCCCCCCS(=O)(=O)CCCO	?	/	/	/	.	/
Cc1cc(C(=O)CSc2nc3ccccc3o2)c(C)n1CC1CCCO1 (stereo not given)	.	?	.	.	.	28µM
CC(C)c1ccc2oc(=O)cc(CN3CCN(CCO)CC3)c2c1	?	/	/	/	.	/
COc1ccc(OCC(O)CN2CCN(c3ccc(Cl)cc3)CC2)cc1 (stereo not given)	.	.	.	-84	.	.
N#CC1=C(N)Oc2c(O)cc3ccccc3c2C1c1ccsc1 (stereo not given)	45µM	?	.	.	.	/
SMILES	ALOX12 inh	BCR signal inh	hERG WT inh	KCNH2 3.1 inh	LDHA block	ClpP mod
CCOC(=O)c1ccc(NC(=O)c2nsc3ccccc23)cc1	45µM	/	/	/	.	.
CC(C)(CNC(=O)c1nn(Cc2ccccc2)c(=O)c2ccccc12)N1CCOCC1	?	/	/	/	.	/
c1ccc2c3c([nH]c2c1)CCCC3	/	/	/	/	.	.
O=C(OCc1ccccc1)N1CCC2CC1c1cc(N3CCN(C(=S)NCCc4ccccc4)CC3)ccc12 (stereo not given)	20µM	/	/	/	.	.
O=C(c1ccsc1)N1CCCC(c2nc(C3CCOCC3)no2)C1 (stereo not given)	.	/	/	/	/	/
O=C(CSC1CCCCC1)c1ccccc1Br	35µM	/	/	/	.	/
Cc1ncc2n1C(=O)N(C1CCN(C(=O)Nc3ccccc3)CC1)C2	.	/	/	/	/	/
Cc1ccc(-c2nnc(-c3ccc(Br)cc3)o2)o1	.	?	.	.	.	32µM
CNC(=O)NC(=O)CNc1cccc(C)c1C(=O)OC	?	/	/	/	.	/
Cc1ccc(N2C=Nc3ccc(C)c4nc(C)cc2c34)cc1	.	.	.	.	.	22µM
Cc1ccc(Cn2c(SCC(=O)Nc3cc(C)on3)nc3ccccc3c2=O)cc1	.	.	.	-97	.	.
c1ccc(Cn2c(CNc3nc4ccccc4n3CCN3CCOCC3)nc3ccccc32)cc1	.	?	.	-85	.	.
CC1CCN(C2(O)C(=O)Nc3ccc(Cl)cc32)CC1 (stereo not given)	.	.	.	.	.	13µM
FC(F)(F)c1cccc(N2CCN(C(=S)NC3CCCCC3)CC2)c1	50µM	?	.	.	.	.
OCc1ccccc1-c1nc(NCc2ccccc2)nc2ccsc12	14µM	/	/	/	.	.
CC1(C)CC(=O)c2cc(-c3nc(-c4ccc(Cl)cc4)cs3)c(=O)n(-c3ccc(F)cc3)c2C1	.	/	/	/	.	40µM
Cc1ccc(/C(N)=N/OC(=O)N2c3ccccc3Sc3ccccc32)cc1	?	/	-175.6	.	.	.
CCC(=O)Nc1nc2nc(C)cc(=O)n2[nH]1	?	.	.	.	.	.
COc1cc(C(=O)Nc2nc3ccc4nc(C)sc4c3s2)cc(OC)c1OC	.	?	.	.	.	.
COc1ccc2nc(N3CCOCC3)cc(C)c2c1	.	?	.	.	.	13µM
COc1cc(/C=C/C2=Nc3ccccc3SC(C)(C)C2)ccc1O	16µM	/	/	/	.	/
O=C(/C=C/c1ccc(-c2cccc(Cl)c2)o1)c1cc(Cl)ccc1Cl	18µM	/	/	/	.	/
Cc1ccc(NC(=O)C2=C(c3ccccc3)NC(=S)NC2c2ccc(Br)cc2)cc1 (stereo not given)	32µM	/	/	/	.	/
CC1(C)CC(NC(=O)CCn2ccc3ccccc32)CC(C)(C)N1	.	/	/	/	.	/
CCOC(=O)C1CCN(C(=O)Nc2ccc3snnc3c2)CC1	.	.	.	.	.	.
O=C(COC(=O)C1CC2CCCC(C1)C2=O)Nc1nc(-c2ccc(F)c(F)c2)cs1 (stereo not given)	.	.	.	-93.8	.	.
O=C(Nc1ccccc1Oc1cccnc1)C1CCCN(Cc2ccccc2O)C1 (stereo not given)	.	.	.	.	.	/
O=C(CC1C=CCC1)Nc1ccc(SC2CCCC2)cc1 (stereo not given)	.	/	/	/	.	/
